High-throughput results deposited in PubChem BioAssay by National Center for Advancing Translational Sciences (NCATS).
ELG1 genotoxic = inducers of genotoxicity in HEK293T ELG1-luciferase cells. HEK293T ELG1-luciferase reporter, luminescence, 16 h. Potency, µM (top dose mostly 46 µM), for inactives: at the highest dose activity change, positive = activation, most hits filed as activators. 330,000 tested, 1.3% active; also: % of control where 0% means no effect; nearly all actives have a fitted effect of over 60% in size
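Quantitative HTS format in 1536-well plates. HEK293T ELG1-luciferase reporter cells receive test compound and are incubated 16 hr at 37 °C, 5% CO2; ONE-Glo added, 30 min room temperature, then luminescence read.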
FLuc counter = firefly luciferase modulation, counter-screen for miR-21 project. P08659. purified FLuc, Km substrates, luminescence inhibition. Potency, µM (doses to about 57.5 µM), for the others: at the highest dose activity change, negative = inhibition, hits mostly inhibitors. 360,000 tested, 6.9% active;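 also: plate controls were vehicle for no effect and reference inhibitor for full effect; nearly all actives have a fitted effect of over 55% in size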
Target sequence (P08659 whole entry, looked up): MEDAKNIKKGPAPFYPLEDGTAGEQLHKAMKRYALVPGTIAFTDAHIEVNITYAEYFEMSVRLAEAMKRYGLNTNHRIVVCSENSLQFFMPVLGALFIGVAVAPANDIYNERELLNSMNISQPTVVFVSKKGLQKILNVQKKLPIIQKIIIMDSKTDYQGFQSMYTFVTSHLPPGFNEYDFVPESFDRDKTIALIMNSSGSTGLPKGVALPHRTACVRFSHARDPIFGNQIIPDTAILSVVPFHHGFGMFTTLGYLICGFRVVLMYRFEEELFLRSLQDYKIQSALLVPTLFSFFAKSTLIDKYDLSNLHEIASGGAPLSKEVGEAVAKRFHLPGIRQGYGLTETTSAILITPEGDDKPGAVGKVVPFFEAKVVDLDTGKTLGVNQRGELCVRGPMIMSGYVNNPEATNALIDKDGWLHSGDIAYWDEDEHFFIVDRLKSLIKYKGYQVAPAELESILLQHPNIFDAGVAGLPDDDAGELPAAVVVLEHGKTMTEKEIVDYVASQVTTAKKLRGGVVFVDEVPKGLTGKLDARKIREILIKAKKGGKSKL
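Purified P. pyralis luciferase, 10 nM final, with Km-level 10 uM D-luciferin and 10 uM ATP in 50 mM Tris acetate pH 7.5, 10 mM Mg acetate, 0.01% Tween-20, 0.05% BSA; 6-point qHTS titration about 60 µM downward; luminescence read.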
NPC1 promoter act = NPC1 promoter activation. Huh7 NPC1 promoter luciferase reporter, 24 h. Potency, µM (series often up to 9.22 µM), for inactives: at the highest dose activation, most hits filed as activators. 320,000 tested, 2.4% active; also: % of control where 0% means no effect; nearly all actives have a fitted effect of over 60% in size
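Cells: Huh7 expressing luciferase under the NPC1 promoter, 1500/well. Seeded 2 h, compound added, incubated 24 h at 37 °C. Luciferase reagent, 10 min ambient, then luminescence.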
SMN2 splice enh = increases expression of the SMN2 splice variant | HEK293 SMN2-luciferase splicing reporter, luminescence, 30-36 h | Potency, µM (doses to about 46.1 µM), for inactives: at the highest dose activity change, positive = activation, hits mostly activators | 210,000 tested, 2.8% active | AID 1458; also: % of control where 0% means no effect; nearly all actives have a fitted effect of over 55% in size
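HEK293 cells carry an SMN2 minigene-luciferase reporter in which exon 7 inclusion puts luciferase in frame. Cells were seeded at 2000 cells/well, attached for 10-12 hours, then exposed to compounds for 30-36 hours at 37C before ONE-Glo luminescence.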
Rab9 prom act = activates the Rab9 promoter | Huh7 Rab9 promoter-luciferase reporter, luminescence, 24 h | 320,000 tested, 2.8% active | Potency, µM (titrated, usually from 9.22 µM), for inactives: at the top dose activation, negative = inhibition, actives largely listed as activators; also: % of control where 0% means no effect; nearly all actives have a fitted effect of over 60% in size
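Steps: seed 1500 Huh7 Rab9-luc cells per well, rest 2 h at 37 °C; add compound in DMSO; incubate 24 h; add luciferase reagent, 10 min ambient; read luminescence.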
p53 reactivation = re-activators of mutant p53. H1299 p53-A138V BP100-luciferase reporter, luminescence, 24 h. Potency, µM (top dose mostly 92.2 µM), for inactives: at the highest dose activity change, positive = activation, actives largely listed as activators. 320,000 tested, 0.063% active; also: % of control where 0% means no effect; nearly all actives have a fitted effect of over 45% in size
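H1299 (p53-null), stable ts p53-A138V + BP100-Luc; 1000 cells/well, Opti-MEM/10% FBS; cpd 4 pt, 1:5; 24 h, 37 deg C, 5% CO2; detection reagent 10 min RT; luminescence.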
Starred values were filed as active, the others as inactive; [ ] = remark or other dose. Rows were chosen to be rich in hits. Some 7.4% of all compounds tested hit in one or more screens of this group. Calls follow the shape of the dose curve; as a rule, active = well fitted curve in the direction sought with a large enough effect; inconclusive = small, poorly fitted or top-dose-only effect, or another doubt; inactive = no such curve, though single readings can be large; an effect the other way counts as inactive or inconclusive. Potency is read from the fitted curve at half-maximal effect.

How did Cc1cc(C(=O)COC(=O)c2ccccc2O)c(C)n1CC1CCCO1 (centres undefined) do in these assays?
ELG1 genotoxic: -9.0%; FLuc counter: 0.0849µM*; NPC1 promoter act: -27.2%; Rab9 prom act: -29.1%; p53 reactivation: -26.4%

Results for Cc1nnc(NCc2ccc(F)cc2)c2c1nnn2Cc1ccccc1Cl ?
FLuc counter: -0.7%; SMN2 splice enh: -0.8%

How did COc1cc2ccccc2nn1 do in these assays?
ELG1 genotoxic: -2.6%; FLuc counter: 5.4%; NPC1 promoter act: -6.0%; Rab9 prom act: -3.1%; p53 reactivation: -1.9%

Results for Cc1cccc(-c2nc(SCC(=O)N3CCc4ccccc43)c3c(=O)n(C)c(=O)n(C)c3n2)c1 ?
FLuc counter: -1.2%

How did CN(C)c1ccc(CNc2ccc3c(c2)ncn3C(C)(C)C)cc1 do in these assays?
ELG1 genotoxic: 13.3%; FLuc counter: 8.49µM*; NPC1 promoter act: -0.9%; Rab9 prom act: -1.1%; p53 reactivation: -0.8%

Results for NC(=O)c1ccccc1N/C=C/C(=O)c1ccc(Cl)cc1Cl ?
ELG1 genotoxic: inconclusive; FLuc counter: 0.19µM*; NPC1 promoter act: 0.794µM*; SMN2 splice enh: 1µM*; Rab9 prom act: 0.501µM*; p53 reactivation: 17.0%

How did COc1ccc(Cn2nnc(C(=O)Nc3ccc4c(c3)OCCO4)c2N)cc1Br do in these assays?
ELG1 genotoxic: 9.6%; FLuc counter: 21.3µM*; NPC1 promoter act: -2.3%; Rab9 prom act: 12.7%; p53 reactivation: 9.3%

How did COc1ccc(-n2nc(C(=O)NCC(=O)N3CCN(C)CC3)c3ccccc3c2=O)cc1OC do in these assays?
ELG1 genotoxic: 0.7%; FLuc counter: inconclusive; NPC1 promoter act: 3.0%; SMN2 splice enh: -5.0%; Rab9 prom act: 0.6%; p53 reactivation: -2.3%

What do the screens show for `CSCCOC(=O)COc1ccc(/C=N/NC(=O)c2nn(C)cc2Cl)cc1`?
ELG1 genotoxic: 3.3%; FLuc counter: 13.5µM*; NPC1 promoter act: -4.8%; SMN2 splice enh: -21.7%; Rab9 prom act: -7.2%; p53 reactivation: 14.6%

Results for O=C1CC(c2ccc(F)cc2)Sc2nc(-c3ccccc3)c(-c3ccccc3)n21 (centres undefined) ?
ELG1 genotoxic: 0.2%; FLuc counter: -0.3%; NPC1 promoter act: -2.5%; SMN2 splice enh: -16.8%; Rab9 prom act: -4.3%; p53 reactivation: 4.5%

Results for CCn1cc(Br)c(C(=O)Nc2ccc(F)cc2F)n1 ?
ELG1 genotoxic: 12.3%; FLuc counter: inconclusive; NPC1 promoter act: inconclusive; Rab9 prom act: inconclusive; p53 reactivation: 3.0%

What do the screens show for `O=C(Nc1ccc(-c2cn3c(n2)SCC3)cc1)c1ccco1`?
ELG1 genotoxic: inconclusive; FLuc counter: 8.49µM*; NPC1 promoter act: 2.51µM*; Rab9 prom act: 0.891µM*; p53 reactivation: 16.8%

How did COc1ccc(NC(=O)c2oc3ccc4c(c3c2C)C(=O)CC(C)(C)O4)cc1OC do in these assays?
FLuc counter: 0.426µM*

How did CCOC(=O)c1c(C)[nH]c(C)c1S(=O)(=O)N(C)CC(=O)Nc1ccc(OC)cc1 do in these assays?
FLuc counter: 3.9%

Results for Cc1ccc(S(=O)(=O)N[C@H](C(=O)O)C(C)C)cc1 ?
SMN2 splice enh: -18.9%[9.22 µM]

How did CCOc1ccc(S(=O)(=O)NCC(c2ccco2)S(=O)(=O)c2ccc(F)cc2)cc1 (centres undefined) do in these assays?
FLuc counter: -8.3%

Results for O=C(Nc1ccc2oc(-c3ccccc3Cl)nc2c1)c1ncn[nH]1 ?
ELG1 genotoxic: 8.2µM*; FLuc counter: 3.01µM*; NPC1 promoter act: 1.41µM*; SMN2 splice enh: 10µM*; Rab9 prom act: 3.55µM*; p53 reactivation: inconclusive

What do the screens show for `CN(C)CC#Cc1cncc(C(=O)NNC(=O)Nc2ccc(Cl)cc2)c1`?
ELG1 genotoxic: 0.5%; FLuc counter: 23.9µM*; NPC1 promoter act: 3.8%; Rab9 prom act: 2.0%; p53 reactivation: 4.1%

How did O=C(CCN1C(=O)c2cccc3cccc(c23)C1=O)NC1CCS(=O)(=O)C1 (centres undefined) do in these assays?
ELG1 genotoxic: 6.2%; FLuc counter: inconclusive; NPC1 promoter act: 14.9%; Rab9 prom act: 18.3%; p53 reactivation: 9.3%

How did Cc1[nH]c2ccccc2c1/C=N/NC(=O)c1cc(-c2ccccc2)n[nH]1 do in these assays?
ELG1 genotoxic: -10.8%; FLuc counter: 23.9µM*; NPC1 promoter act: -11.7%; Rab9 prom act: -2.8%; p53 reactivation: 0.8%

What do the screens show for `c1ccc(-c2noc(CC3CCCCC3)n2)nc1`?
ELG1 genotoxic: inconclusive; FLuc counter: 9.53µM*; NPC1 promoter act: 3.55µM*; Rab9 prom act: 1.12µM*; p53 reactivation: 1.9%

How did CC(C)c1ccc(-c2nn(-c3ccccc3)cc2C(=O)NCC2CCCO2)cc1 (centres undefined) do in these assays?
ELG1 genotoxic: -8.9%; FLuc counter: -11.6%; NPC1 promoter act: 1.7%; Rab9 prom act: -10.8%; p53 reactivation: -2.8%

Results for CC(=O)Nc1nnc(-c2ccco2)o1 ?
ELG1 genotoxic: -11.8%; FLuc counter: 3.6%; NPC1 promoter act: -9.7%; SMN2 splice enh: 7.8%; Rab9 prom act: -3.4%; p53 reactivation: 5.2%

How did Cc1ccc(Cl)c(OCC(=O)Nc2cccnc2)c1 do in these assays?
ELG1 genotoxic: inconclusive; FLuc counter: 15.1µM*; NPC1 promoter act: inconclusive; Rab9 prom act: 8.3%; p53 reactivation: 23.1%

How did COc1ccc(NC(=S)Nc2cc(-c3ccccc3)[nH]n2)cc1Cl do in these assays?
ELG1 genotoxic: -3.9%; FLuc counter: inconclusive; NPC1 promoter act: -3.6%; SMN2 splice enh: 10.6%; Rab9 prom act: -3.4%; p53 reactivation: -9.0%

What do the screens show for `CCOc1ccc2nc(/N=C/c3c(C)[nH]n(-c4ccc(C)cc4)c3=O)sc2c1`?
ELG1 genotoxic: 16.5%; FLuc counter: 4.78µM*; NPC1 promoter act: inconclusive; SMN2 splice enh: 14.1µM*; Rab9 prom act: inconclusive; p53 reactivation: 17.3%

How did Cc1cccc(/C=N/Nc2cc(N3CCOCC3)nc(N3CCOCC3)n2)c1 do in these assays?
ELG1 genotoxic: -2.5%; FLuc counter: -13.0%; NPC1 promoter act: -0.1%; SMN2 splice enh: -20.0%; Rab9 prom act: -8.9%; p53 reactivation: -15.0%

Results for COc1ccc2ccccc2c1/C=N/NC(=O)c1sc(N)c(C#N)c1C ?
ELG1 genotoxic: 3.5%; FLuc counter: inconclusive; NPC1 promoter act: 3.8%; SMN2 splice enh: inconclusive; Rab9 prom act: 10.7%; p53 reactivation: 2.6%

Results for O=C(O)/C=C/c1cn(-c2ccccc2)nc1-c1ccc(-c2ccc([N+](=O)[O-])cc2)o1 ?
ELG1 genotoxic: 0.2%; FLuc counter: 9.53µM*; NPC1 promoter act: -2.9%; Rab9 prom act: -0.8%; p53 reactivation: 0.6%

Results for CNC(=O)c1csc(-c2ccc(Cl)cc2)n1 ?
ELG1 genotoxic: inconclusive; FLuc counter: inconclusive; NPC1 promoter act: 10.5%; SMN2 splice enh: 23.9%; Rab9 prom act: inconclusive; p53 reactivation: 5.0%

How did COc1ccc(NC(=O)c2cccc(F)c2)cc1Cl do in these assays?
ELG1 genotoxic: 9.2µM*; FLuc counter: 13.5µM*; NPC1 promoter act: 3.55µM*; SMN2 splice enh: inconclusive; Rab9 prom act: inconclusive; p53 reactivation: 13.5%

How did CC(=O)c1ccc(NC(=O)Cn2nc(C(F)(F)F)c3c2CCCC3)cc1 do in these assays?
FLuc counter: -18.0%; SMN2 splice enh: 3.8%
